TDP1 cell CPT: qHTS for Inhibitors of human tyrosyl-DNA phosphodiesterase 1 (TDP1): qHTS in cells in presence of CPT; chicken DT40 Tdp1-/-;hTDP1 cells + 20 nM CPT, ATP luminescence, 48 h; Potency, µM (doses to about 46.2 µM), without a hit: at the highest dose activity change, negative = growth inhibition, usual class: inhibitors; hit rate 12% among 420,000; AID 686979, 2013; further: potency means the concentration at half of the fitted maximal effect; on the % scale 0 is the no-effect control and ±100 the full control effect; nearly all actives have a fitted effect of over 55% in size
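Chicken DT40 Tdp1-/- cells complemented with human TDP1, 400 cells/well, exposed to compounds plus 20 nM camptothecin for at least 48 h at 37 C; viability read as ATP content by CellTiter-Glo luminescence.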
DT40 TDP1 no CPT: qHTS for Inhibitors of human tyrosyl-DNA phosphodiesterase 1 (TDP1): qHTS in cells in absence of CPT. DT40 Tdp1-/- hTDP1 cells, no CPT, ATP luminescence, 48 h. Potency, µM (top dose mostly 46.2 µM), inactives show at the top dose activity change, negative = growth inhibition, hits mostly inhibitors. hit rate 15% among 420,000. AID 686978, 2013; further: potency means the concentration at half of the fitted maximal effect; on the % scale 0 is the no-effect control and ±100 the full control effect; nearly all actives have a fitted effect of over 55% in size
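Chicken DT40 Tdp1-/- cells stably complemented with human TDP1 were seeded at 400 cells/well with DMSO in place of 20 nM camptothecin. After compound pinning, cells grew at least 48 hr at 37 °C; viability read by CellTiter-Glo luminescence.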
ASM inhibitor: Inhibitors of Secretory Acid Sphingomyelinase (S-ASM): qHTS | Sphingomyelin phosphodiesterase (Homo sapiens), P17405 | placental ASM, HMU-PC fluorogenic substrate, 60 min | Potency, µM (titrated, usually from 57.5 µM), for inactives: at the top dose activity change, negative = inhibition, usual class: inhibitors | hit rate 0.006% among 340,000; further: potency means the concentration at half of the fitted maximal effect
Target sequence (P17405 47-631 limits assumed): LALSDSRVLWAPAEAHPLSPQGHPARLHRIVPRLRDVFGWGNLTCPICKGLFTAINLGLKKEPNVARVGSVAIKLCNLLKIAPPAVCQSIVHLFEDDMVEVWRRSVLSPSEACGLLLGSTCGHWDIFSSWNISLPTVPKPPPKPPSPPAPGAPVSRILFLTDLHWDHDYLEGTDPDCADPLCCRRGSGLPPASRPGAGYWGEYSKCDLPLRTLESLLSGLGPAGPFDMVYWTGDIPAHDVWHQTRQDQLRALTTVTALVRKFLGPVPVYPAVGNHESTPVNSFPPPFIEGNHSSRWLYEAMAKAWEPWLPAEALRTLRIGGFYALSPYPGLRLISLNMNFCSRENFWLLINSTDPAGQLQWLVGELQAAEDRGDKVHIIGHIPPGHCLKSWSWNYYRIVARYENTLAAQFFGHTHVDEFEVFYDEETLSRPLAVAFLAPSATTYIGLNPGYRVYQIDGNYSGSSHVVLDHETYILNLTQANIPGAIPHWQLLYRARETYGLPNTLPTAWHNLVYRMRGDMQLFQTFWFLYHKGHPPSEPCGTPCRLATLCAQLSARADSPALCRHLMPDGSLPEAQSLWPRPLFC
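Steps: dispense placental human ASM, pin compound, wait 10 min at room temperature, add HMU-PC0 substrate at 9 uM final, incubate 60 min at 37 °C, add stop solution raising pH to 10, read fluorescence.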
HepG2 tox-1: qHTS for Inhibitors of TGF-b: Cytotox Counterscreen | HepG2 CAGA-GFP viability, ATP luminescence, 18 h | hit rate 0.76% among 410,000 | Potency, µM (top dose mostly 46.1 µM), without a hit: at the top dose activity change, negative = cytotoxicity, most hits filed as cytotoxic; further: potency means the concentration at half of the fitted maximal effect
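HepG2 CAGA-GFP cells (1000/well, DMEM with 1% FBS) received compound, then TGF-beta at 500 pg/mL final, and were incubated 18 hours at 37 degrees C. Viability was read by CellTiter-Glo luminescence. Media-only wells were set as complete cell-killing and DMSO as no toxicity.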
IL-1B inflam inh: qHTS for Inhibitors of Inflammasome Signaling: IL-1-beta AlphaLISA Primary Screen; THP-1 LPS/ATP IL-1B secretion, AlphaLISA, 16 h; stronger effect = lower value; activity change, % at 57.5 µM; hit rate 4.7% among 360,000; AID 743279, 2014; in the data active means activity change below about -50%; inconclusive means mostly about -30% to -49%; further: on the % scale 0 is the no-effect control and ±100 the full control effect
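Secreted IL-1B measured by AlphaLISA bead assay after 16 h compound exposure of THP-1 cells; compounds (final up to 57.5 uM) added 1 h before LPS (250 ng/mL) and ATP (1.25 mM) stimulation; lower signal means less secretion.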
TGFb SMAD3 inh: qHTS for Inhibitors of TGF-b; HepG2 CAGA-GFP TGF-b/SMAD3 reporter, GFP fluorescence, 18 h; TGF-beta stimulated, 500 pg/mL final; Potency, µM (titrated, usually from 46.1 µM), for the others: top-dose activity, negative = inhibition, usual class: inhibitors; hit rate 1.2% among 410,000; AID 588855, 2011; further: potency means the concentration at half of the fitted maximal effect; on the % scale 0 is the no-effect control and ±100 the full control effect; nearly all actives have a fitted effect of over 65% in size
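GFP signal (ex488/em500-530) from TGF-beta-stimulated HEPG2 CAGA-GFP cells, 500 pg/mL final, 18 h at 37 degrees C in DMEM plus 1% FBS, normalized to unstimulated and DMSO-stimulated controls.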
TGFb CAGA inh: qHTS for Inhibitors of TGF-b: Confirmation of Cherry Picks; shares compounds with TGFb SMAD3 inh; HepG2 CAGA-GFP TGF-b reporter, GFP fluorescence, 18 h; cells stimulated with TGF-beta, 500 pg/mL; Potency, µM (highest dose often 46.1 µM), for the others: top-dose activity, negative = inhibition, hits mostly inhibitors; hit rate 63% among 1,600; AID 720534, 2013; further: potency means the concentration at half of the fitted maximal effect; on the % scale 0 is the no-effect control and ±100 the full control effect; nearly all actives have a fitted effect of over 65% in size
HepG2 tox-2: qHTS for Inhibitors of TGF-b: Cytotox Counterscreen for Cherry Picks; shares compounds with TGFb SMAD3 inh; HepG2 CAGA-GFP viability, ATP luminescence, 18 h; cells stimulated with TGF-beta, 500 pg/mL; Potency, µM (top dose mostly 46.1 µM), inactives show at the top dose activity, negative = cytotoxicity, actives largely listed as inhibitors; hit rate 27% among 1,600; AID 720535, 2013; further: potency means the concentration at half of the fitted maximal effect; on the % scale 0 is the no-effect control and ±100 the full control effect; nearly all actives have a fitted effect of over 70% in size
TGFb CCL64 inh: qHTS for Inhibitors of TGF-b: CCL64 Cells Orthogonal Assay for Cherry Picks; CCL64 CAGA-GFP reporter, TGF-b stimulated, GFP fluorescence, 18 h; AID 720536, 2013; Potency, µM (doses to about 46.1 µM), without a hit: top-dose activity, negative = inhibition, actives largely listed as inhibitors; shares compounds with TGFb SMAD3 inh; hit rate 41% among 1,600; further: potency means the concentration at half of the fitted maximal effect; nearly all actives have a fitted effect of over 65% in size
COP TGFb inh: qHTS for Inhibitors of TGF-b: Hit Validation in HepG2 Cells using COP promoter | hit rate 3% among 1,600 | Potency, µM (series often up to 46.1 µM), without a hit: at the highest dose activity, negative = inhibition, actives largely listed as inhibitors | shares compounds with TGFb SMAD3 inh | HepG2 COP-GFP TGF-b reporter, GFP fluorescence, 18 h; cells stimulated by added recombinant TGF-beta; further: potency means the concentration at half of the fitted maximal effect; nearly all actives have a fitted effect of over 70% in size
Numbers without * were called inactive; i = inactive; ? = inconclusive; / = not tested or not shown; ! = a repeat was not active. Compounds with a hit are over-represented: about 19% of the library has one in this group of screens. Unless noted, the call rests on the fitted dose curve; in most records, active means well fitted curve in the direction sought with a large enough effect; inconclusive means small, poorly fitted or top-dose-only effect, or another doubt; inactive means no such curve, though single readings can be large; an effect the other way counts as inactive or inconclusive.

SMILES | TDP1 cell CPT | DT40 TDP1 no CPT | ASM inhibitor | HepG2 tox-1 | IL-1B inflam inh | TGFb SMAD3 inh | TGFb CAGA inh | HepG2 tox-2 | TGFb CCL64 inh | COP TGFb inh
CCCc1nc2ccc(Br)cc2c(=O)n1-c1ccc([N+](=O)[O-])c(C(F)(F)F)c1 | ? | ? | -9% | -31% | ? | 7.1µM* | ? | -27% | ? | -1%
CN1CCN(c2ncc(C=O)s2)CC1 | -10% | 23% | 5% | 4% | -7 | 0% | / | / | / | /
Cc1ccc(NC(=O)COC(=O)/C=C/c2ccco2)cc1S(=O)(=O)N(C)C | -2% | 0% | -13% | -7% | 31 | ? | / | / | / | /
CCCCn1c(N)c(C(=O)NCc2cccs2)c2nc3ccccc3nc21 | -18% | ? | i | -82% | -58* | 10µM* | ? | -25% | ? | 6%
COc1ccc(-n2nnnc2C(CCc2ccccc2)N2CCC(n3c(=O)[nH]c4ccccc43)CC2)cc1 (stereo unspecified) | ? | 23µM* | / | -20% | / | 11µM* | ? | -28% | ? | 8%
CC(=NCCc1c[nH]c2ccccc12)c1c(O)n(Cc2ccccc2)c(=O)[nH]c1=O | 7.3µM* | 8.2µM* | -12% | 31% | ? | 11µM* | 21µM* | -28% | ? | -4%
Cc1ccc(C(=O)OCC(=O)NC2CCCCC2)o1 | 6% | -19% | 4% | -2% | 12 | ? | / | / | / | /
COc1ccc(-n2nnnc2C(c2ccccc2OC(F)(F)F)N2CCC(n3c(=O)[nH]c4ccccc43)CC2)cc1 (stereo unspecified) | 21µM* | 18µM* | / | -6% | / | 11µM* | 5.8µM* | ? | ? | 66%
C[C@H]1CCC/C=C/[C@@H]2C[C@H](O)C[C@H]2[C@H](O)/C=C/C(=O)O1 | 0.58µM* | 0.65µM* | -4% | -32% | -53* | 0.13µM*! | 0.12µM* | ? | ? | 64%
CN1CCCCC1c1cccnc1 (stereo unspecified) | -3% | -2% | / | / | / | / | / | / | / | /
Cc1[nH]c2ccc(OC(F)(F)F)cc2c1CCNCc1ccc(Cl)cc1 | 26µM* | 15µM* | -16% | 11µM* | -97* | 10µM* | ? | ? | ? | ?
CC(=O)OC[C@]12CCC(C)=C[C@H]1O[C@@H]1[C@H](O)[C@@H](OC(C)=O)[C@@]2(C)[C@]12CO2 | 0.021µM* | 0.016µM* | -3% | -13% | -106* | -88% | 0.037µM* | 0.15µM* | 0.037µM* | -7%
COc1ccc(-c2nn3c(=O)cc(CN4CCN(C(=O)COc5ccc(F)cc5)CC4)nc3s2)cc1 | -28% | ? | / | -6% | / | -2% | / | / | / | /
Cc1o[nH]c(=O)c1C[C@@H](N)C(=O)O | 1% | -1% | / | -15% | / | 31% | / | / | / | /
COC(=O)C1=C(c2ccccc2)C[C@@H]2CC[C@H]1N2C(=O)NCCNC(C)=O | 9% | -12% | -2% | -5% | 41 | -2% | / | / | / | /
CCCCn1c(=O)c(C(=O)NCc2ccccc2OC)c(O)c2ccccc21 | ? | ? | -9% | 5% | 0 | 8% | / | / | / | /
CN(C)c1ccc(/C=C2/C(=O)NC(=O)N(Cc3ccco3)C2=O)cc1 | -17% | -17% | 1% | 10% | -11 | ? | / | / | / | /
CC1=C(N2CC2)C(=O)C(CO)=C(N2CC2)C1=O | 0.026µM* | 0.029µM* | 5% | -110% | -99* | 0.32µM* | 0.1µM* | 0.21µM* | -113% | -87%
CC(C)Cc1nc2cccnc2n1C1CCNCC1 | -28% | -14% | / | -8% | / | -24% | / | / | / | /
Cc1ccc(C(C)(C)NC(=O)C2CCC(=O)N(C3CCCCCC3)C2)cc1 (stereo unspecified) | ? | -10% | 7% | 2% | 17 | -16% | / | / | / | /
COc1cccc(C(=O)C2CCCN(Cc3ccon3)C2)c1 (stereo unspecified) | -6% | -24% | 1% | 1% | 17 | 9% | / | / | / | /
Cc1[nH]nc2ccc(-c3cncc(OC[C@@H](N)Cc4c[nH]c5ccccc45)c3)cc12 | 0.58µM* | 0.58µM* | -14% | -87% | -104* | 1µM* | 1.6µM* | 1.3µM* | -103% | -53%
